About 10,000 (2.8%) of roughly 360,000 compounds were called active. Another 4% or so got no clear call; they are omitted. This is one part of a sample in which actives are shown more often than they occur. Unmarked numbers belong to inactive results. Calls follow the shape of the dose curve; as a rule, active = well fitted inhibition curve with a large enough effect; inconclusive = small, poorly fitted or top-dose-only effect; inactive = flat fitted curve, though single readings scatter.
These compounds were tested against Serine/threonine-protein kinase PLK1 (Homo sapiens) (UniProt P53350) (assay: qHTS for Inhibitors of PLK1-PDB (polo-like kinase 1 - polo-box domain): Primary Screen). Conditions: Plk1 PBD binding of FITC phosphopeptide, fluorescence polarization.
Excerpt: The polo-like kinase 1 (Plk1) is a member of a conserved subfamily of serine / threonine protein kinases that plays a pivotal roles in cell proliferation. It has a C-terminal non-catalytic region called the polo-box domain (PBD) that plays a crucial role in the subcellular localization of the Plk1. […] Furthermore, depletion of the overexpressed Plk1 by RNAi efficiently induces apoptotic cell death in cancer and reduces tumor growth in mouse xenograft models. Thus, targeting Plk1 is an appealing strategy for anti-cancer therapy. Therefore, this project aimed to screen the Molecular Libraries Small Molecule Repository (MLSMR) using a novel approach to find inhibitors that target the Plk1 PBD instead of the conventional N-terminal catalytic domain. This project employed a fluorescence polarization (FP) assay using a FITC-conjugated phospho-9-mer (p-9-mer) peptide and purified human Plk1 PBD protein. The identified small molecule inhibitors of Plk1 PBD can then further be developed into useful tools for biomedical and clinical research that complements or replaces current relevant disease therapy. NIH Chemical Genomics Center [NCGC] NIH Molecular Libraries Probe Centers Network [MLPCN] MLPCN Grant: MH100728 Assay Submitter (PI): Kyung Lee, NCI
Four microliter of 25 nM FITC-p-9-mer + 60 nM Plk1 PBD in buffer solution (final concentrations 25 nM and 60 nM respectively) or 4 uL of 25 nM FITC-p-9-mer (final concentration 25 nM) in buffer will be dispensed into a 1,536 Greiner medium-binding black solid plate. Small molecules at final concentrations of 18 nM to 57 uM and positive control phospho-9-mer (sequence: Ac-PPLHSpTAI-NH2) at final concentrations 26 nM to 57 uM and phospho-13-mer (sequence: Ac-[…]pTAI-NH2) at final concentrations of 1 nM to 2.3 uM will be pin-transferred (23 nL) to the plate via a Kalypsys pin-tool robotics equipped with a 1,536-pin array. The reaction plate will be centrifuged for 1 min at 1000 rpm and incubated at room temperature for 10 min. The FITC fluorescence signals will be read using the PerkinElmer ViewLux plate reader at 480 / 20 nm excitation and 540 / 20 nm S and P polarization emission wavelengths. Reagent bottles will be kept submerged into 4 °C recirculating chiller bath and all liquid lines will be covered with aluminum foil to minimize degradation. Library plates will be screened starting from the lowest to the highest concentrations to minimize compound carryover. Vehicle only plates, with DMSO being pin-transferred instead of compound solutions, will be included regularly throughout the screen to record any systematic shifts in assay signal.
% is scaled to controls: 0 for no effect and ±100 for the full control effect; potency is read from the fitted curve at half-maximal effect.
Also: nearly all actives have a fitted effect of over 65% in size.
For max response, negative = inhibition in this document: series mostly up to about 57 µM.

Serine/threonine-protein kinase PLK1 (Homo sapiens), sequence (P53350 whole entry, looked up, the tested form may be a part): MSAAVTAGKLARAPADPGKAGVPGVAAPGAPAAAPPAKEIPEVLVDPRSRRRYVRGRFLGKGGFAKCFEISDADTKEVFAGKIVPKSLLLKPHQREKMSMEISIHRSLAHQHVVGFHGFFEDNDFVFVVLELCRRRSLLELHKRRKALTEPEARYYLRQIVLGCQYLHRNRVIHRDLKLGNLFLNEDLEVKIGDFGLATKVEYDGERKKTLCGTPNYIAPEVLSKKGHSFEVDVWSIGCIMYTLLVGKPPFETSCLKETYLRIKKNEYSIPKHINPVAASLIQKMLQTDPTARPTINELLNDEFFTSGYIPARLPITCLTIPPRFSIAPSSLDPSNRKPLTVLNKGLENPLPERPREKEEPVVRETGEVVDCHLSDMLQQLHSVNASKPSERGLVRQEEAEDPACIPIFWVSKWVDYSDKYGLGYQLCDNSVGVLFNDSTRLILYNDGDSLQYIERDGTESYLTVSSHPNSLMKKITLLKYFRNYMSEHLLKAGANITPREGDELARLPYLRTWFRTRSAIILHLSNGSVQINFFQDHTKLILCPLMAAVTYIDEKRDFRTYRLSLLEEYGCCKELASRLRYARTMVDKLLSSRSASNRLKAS

| SMILES | max response, negative = inhibition [%] | Potency |
| --- | --- | --- |
| CCn1c(=S)sc2c(=O)n(CC(=O)Nc3ccc(OC)cc3)c(C)nc21 | – | 33.6 µM (active) |
| O=C(Nc1ccc(Cl)cn1)c1ccccc1-c1ccccc1 | -6.02 | – |
| O=C1C=CC(=O)N1c1ccc(N2CCCCC2)cc1 | – | 3.36 µM (active) |
| CCOC(=O)[C@H]1Nc2ccc(Cl)cc2[C@@H]2[C@H]1C1CC(c3ccccc31)N2C(=O)OCc1ccccc1 (stereo partly specified) | -10.8 | – |
| O=C(Oc1ccccc1Cl)c1ccc(N2CCOCC2)c([N+](=O)[O-])c1 | -14.3 | – |
| Nc1nc(Sc2ncccc2[N+](=O)[O-])n[nH]1 | 4.21 | – |
| COc1ccccc1CNC(=O)c1cc(-c2cc(F)ccc2OC)n[nH]1 | -1.03 | – |
| CCOc1ccc(N2C(=O)CSC2=NC#N)cc1 | -14.5 | – |
| COc1ccc(-c2csc(Nc3cccc(C)n3)n2)cc1OC | 8.19 | – |
| O=C(O)c1ccccc1-c1ccccc1C(=O)NCc1cccnc1 | -5.72 | – |
| C[C@H]1NS(=O)(=O)c2cc(Cl)ccc2O[C@@H]1c1ccccc1 | -5.69 | – |
| OC(c1cc(Cl)cc(Cl)c1)c1ncc(-c2ccccc2C(F)(F)F)[nH]1 (stereo unspecified) | 4.04 | – |
| Cc1nccn1-c1ccc(NC(=O)[C@H]2O[C@@H](n3cnc4c(N)ncnc43)[C@H](O)[C@@H]2O)cc1 | -3.34 | – |
| COCCCN1C(=O)C(=O)/C(=C(/O)c2ccc3c(c2)CC(C)O3)C1c1cccnc1 (stereo unspecified) | -4.58 | – |
| CC(Sc1ccc(S(=O)(=O)N2CCN(C)CC2)cn1)C(=O)NC1CCCC(C)C1C (stereo unspecified) | -3.15 | – |
| CC(=O)NC(c1ccccc1)c1nc(-c2cccc(C(C)C)c2)cs1 (stereo unspecified) | 4.75 | – |
| Clc1ccccc1CSc1nnc(-c2ccco2)c(-c2ccco2)n1 | – | 13.4 µM (active) |
| Cc1cc2c(cc1C)N1C(=O)c3cc4ccccc4cc3NC(=O)C1C(=O)N2 (stereo unspecified) | -4.16 | – |
| CC1(C(=O)NS(=O)(=O)c2ccc(Cl)cc2)CCN1C(=O)CC1CCCC1 (stereo unspecified) | -6.5 | – |
| O=C(NCc1ccccc1)C1c2ccccc2OCC(=O)N1CCCN1CCOCC1 (stereo unspecified) | -0.492 | – |
| Cc1ccc([C@@H]2CC(=O)[C@@H]3CN(S(=O)(=O)c4ccc(C)cc4)[C@H](c4ccccc4F)C[C@@H]3N2S(=O)(=O)c2ccc(Cl)cc2)cc1 | 3.58 | – |
| COc1ccc(CNC(=O)C2CCN(S(=O)(=O)c3ccc(SC)cc3)CC2)cc1 | -7.7 | – |
| COc1ccc(C(=O)NCc2nnc(SCCOc3ccccc3)n2C)cc1 | – | 16.8 µM (active) |

| SMILES | max response, negative = inhibition [%] | Potency |
| --- | --- | --- |
| COc1ccc(C2CC(c3cccc(OC)c3)=NN2c2ccc(S(N)(=O)=O)cc2)cc1 (stereo unspecified) | -4.37 | – |
| COc1ccc(C(=O)CSc2nccc(=O)[nH]2)cc1 | -2.62 | – |
| CC1=NOC(=O)/C1=C\c1ccccc1 | – | 16.8 µM (active) |
| COC(=O)c1ccccc1SC1CC(=O)N(c2cccc(C)c2)C1=O (stereo unspecified) | -24.8 | – |
| CC1Cc2[nH][nH]c(=O)c2C(C2CCCC2)O1 (stereo unspecified) | -5.58 | – |
| Cc1nc(COc2cccc(Cl)c2)sc1C(=O)/C=C/N(C)C | 6.79 | – |
| O=C(Nc1ccccc1)C1CCN(C(=O)c2ccc(Br)cc2)CC1 | 1.93 | – |
| Nc1ccc2[nH]c(=S)sc2c1 | – | 2.99 µM (active) |
| COCCCn1c(=O)/c(=C/c2ccccc2OC(C)C)s/c1=C(\C#N)C(=O)Nc1ccc(C(=O)O)cc1 | -29.5 | – |
| CCc1ccccc1N(CC(=O)NCC1CCCO1)C(=O)CCC(=O)Nc1nccs1 (stereo unspecified) | – | 21.2 µM (active) |
| COc1ccc(CNC(=O)C2CCN(S(=O)(=O)N3CCOCC3)CC2)cc1 | 3.12 | – |
| O=S(=O)(c1ccc2ccccc2c1)N1CCN(S(=O)(=O)N2CCOCC2)CC1 | -4 | – |
| Cc1sc2nc(-c3ccccc3F)oc(=O)c2c1C | -3.03 | – |
| COc1ccc(NC(=O)C2Cc3c(-c4ccc(Cl)cc4)ccnc3O2)cc1 (stereo unspecified) | 1.68 | – |
| CC(C)(O)C1=C[N+](=O)CC=C1 | -9.3 | – |
| Cc1cc(NC(=O)CSc2nnc(-c3ccco3)n2N)no1 | -3.98 | – |
| O=C(NCCS(=O)(=O)N1CCN(c2ccccc2)CC1)c1cc(=O)c2ccccc2o1 | -10.4 | – |
| Cc1cnc(C(=O)N2CCCC(C(=O)c3ccc(C(F)(F)F)cc3)C2)cn1 (stereo unspecified) | 6.24 | – |
| Nc1nc2c(ncn2[C@@H]2O[C@H](CNS(=O)(=O)N3CCc4ccccc4C3)[C@@H](O)[C@H]2O)c(=O)[nH]1 | -3.21 | – |
| CCCCN1C(=O)CCC(C(=O)O)C1c1ccc(OC)cc1 (stereo unspecified) | – | 26.7 µM (active) |
| COc1ccc(C(C(=O)Nc2c(C)cccc2C)N2CCN(c3ccc(C)cc3)CC2)cc1 (stereo unspecified) | -1.1 | – |
| O=C(O)CCCC(=O)N1N=C(c2ccco2)CC1c1ccco1 (stereo unspecified) | -14 | – |
| CCn1c(CC(=O)Nc2ccc(C)cc2)nnc1SCC(=O)Nc1nc(C)cs1 | – | 26.7 µM (active) |

| SMILES | max response, negative = inhibition [%] | Potency |
| --- | --- | --- |
| Cc1ccccc1S(=O)(=O)NC(=O)C1(C)CCN1C(=O)Cc1ccc(Cl)cc1Cl (stereo unspecified) | -14.1 | – |
| Cc1ccccc1-c1n[nH]c(=S)n1/N=C/c1ccc(-c2ccccc2Br)o1 | -17.2 | – |
| Cc1ccc(-n2c(N)c(C(=O)N3CCOCC3)sc2=S)c(C)c1 | – | 18.9 µM (active) |
| CN(C)CCCOc1ccc(-c2ccc3nccn3c2)cn1 | -0.941 | – |
| COc1cc(N2C(=O)CSC2=S)cc(OC)c1OC | -18.2 | – |
| CCNCCC(=O)N1c2ccccc2Sc2ccc(NC(=O)OCC)cc21 | 4.19 | – |
| CN(C)C(=O)N=NC(=O)N(C)C | – | 1.89 µM (active) |
| COc1ccc(NC(=O)C2(C)Cc3c(-c4cccc(NC(C)=O)c4)ccnc3O2)cc1 (stereo unspecified) | 1.6 | – |
| O=C(NCc1cccc(C(F)(F)F)c1)c1ccc2sc(COCCO)nc2c1 | -3.85 | – |
| Cc1ccccc1CC1(CO)CCCN(C(=O)c2cc(-c3ccccc3)no2)C1 (stereo unspecified) | -5.7 | – |
| CC(=O)Nc1ccc(CNc2nc(NCCN(C)C)nc3cc(-c4ccccc4)sc23)cc1 | 0.652 | – |
| COc1ccc(NC(=O)C(NC(C)=O)C(=O)NCc2ccccc2Cl)cc1 (stereo unspecified) | – | 15 µM (active) |
| COc1cc(C(=O)OCCCN2CCOCC2)cc(OC)c1OC | 0.976 | – |
| O=C(Oc1ccc(Br)cc1C(=S)N1CCOCC1)c1cccc([N+](=O)[O-])c1 | – | 11.9 µM (active) |
| COC(=O)C[C@@H]1C=C[C@@H](NC(=O)c2cccnc2)[C@@H](CO)O1 | -16.8 | – |
| CC1CN(C(=O)c2cccc(NS(=O)(=O)c3ccc(Br)cc3)c2)CC(C)O1 (stereo unspecified) | -2.62 | – |
| COc1ccc(-c2nc3ccc(Br)cn3c2Cc2ccc(C)cc2)cc1OC | -11 | – |
| COc1ccc(/C=C2\SC(=S)N(CCC(=O)N3CCOCC3)C2=O)cc1OC | -7.23 | – |
| CCc1nc2c(OCc3ccc(Cl)cc3Cl)cccn2c1N(C)C(=O)C(C)C | 3.78 | – |
| COCCn1c(SCC(=O)Nc2nc(C)cs2)nnc1C(C)C | -12.4 | – |
| COc1ccc(C(=O)NC(=O)CSc2nnc(-c3ccco3)n2-c2ccccc2)cc1 | -12.5 | – |
| O=C(CSc1ncn[nH]1)Nc1nc2c(F)c(F)c(F)cc2s1 | -14.3 | – |
| COc1cc2nnn(-c3ccncc3)c2cc1OC | -2.85 | – |

| SMILES | max response, negative = inhibition [%] | Potency |
| --- | --- | --- |
| Cc1ccc(Cn2cc(CN3CC(N4CCN(C)CC4)CS3(=O)=O)nn2)cc1 (stereo unspecified) | -1.82 | – |
| OCC1OC(n2cnc3c(N4CCCC4)ncnc32)C(O)C1O (stereo unspecified) | -0.393 | – |
| CCNC(=O)c1cc2c(c(-c3cccc(-c4cncnc4)c3)n1)[C@H](CCO)N(C(C)=O)C2 | -4.29 | – |
| Cc1cn(C2OC[C@@H](O)[C@@H]2CO)c(=O)[nH]c1=O (stereo partly specified) | -5.18 | – |
| N#Cc1ccc(-c2nc3c(Cl)cc(C(F)(F)F)cn3c2Cc2ccccc2C(F)(F)F)cc1 | 1.56 | – |
| CCCCn1nnnc1C(c1cc2ccccc2o1)N(C)Cc1ccc(Cl)c(Cl)c1 (stereo unspecified) | 5.97 | – |
| COc1cc(F)ccc1-c1cc(C(=O)NCC2CCCCC2)[nH]n1 | 1.4 | – |
| N#Cc1c(-c2ccccc2)nc(SCc2cccc(C(F)(F)F)c2)[nH]c1=O | – | 23.8 µM (active) |
| CCOC(=O)C(NC(C)=O)C(=O)Nc1ccc(OC)cc1 (stereo unspecified) | -7.21 | – |
| CCN(CC)CCCC(C)n1c2nc(=O)[nH]c(=O)c-2nc2cc(Cl)ccc21 (stereo unspecified) | – | 0.752 µM (active) |
| O=C(Nc1ccc(N2CCOCC2)cc1)c1ccc(-c2ccccc2[N+](=O)[O-])o1 | -4.38 | – |
| Nc1ncnc2c1ncn2[C@@H]1O[C@H](CNC(=O)[C@H](N)Cc2cccnc2)[C@@H](O)[C@H]1O | -2.93 | – |
| COc1ccc(CC(=O)NCc2nnc(SCC(=O)Nc3nccs3)n2C)cc1 | 3.83 | – |
| COc1ccc(Cc2n[nH]c(=S)n2NC(=O)Nc2ccc(C)cc2)cc1 | -9.65 | – |
| O=C(Nc1cc(S(=O)(=O)N2CCOCC2)ccc1Cl)c1cc(=O)c2ccccc2o1 | 1.44 | – |
| CN1CCN(C(=O)c2ccc(-c3ccc(Br)cc3)o2)CC1 | -2.57 | – |
| Cc1nn(-c2ccc(F)cc2)c(Cl)c1/C=C(/CCC(=O)O)c1nc2ccccc2s1 | – | 59.7 µM (active) |
| CN1C(=O)/C(=N/OC(=O)c2ccccc2Br)c2ccccc21 | – | 23.8 µM (active) |
| C[N+](C)(C)CCNC(=O)c1c[nH]c2ccccc12 | -0.504 | – |
| CC(C)C[C@@H]1Cc2[nH][nH]c(=O)c2[C@H](CCc2ccccc2)O1 | -16.3 | – |
| COc1cncc(-c2cnc3sc(NCCc4ccccn4)nn23)c1 | -12.3 | – |
| COc1ccc(NS(=O)(=O)c2ccc(Oc3c(C#N)cccc3C#N)cc2)cc1 | -0.548 | – |
